Reference: PubChem BioAssay (NCATS)
Records with an inconclusive call do not appear. Calls of active or inactive are those of the source. Calls follow the shape of the dose curve; as a rule, active = well fitted inhibition curve with a large enough effect; inconclusive = small, poorly fitted or top-dose-only effect; inactive = flat fitted curve, though single readings scatter.

Columns and labels:
Experiment in all cases: qHTS profiling for inhibitors of Plasmodium falciparum proliferation (AID 504749); also: nearly all actives have a fitted effect of over 60% in size
Conditions in all cases: P. falciparum in erythrocytes, SYBR Green DNA, 72 h; series mostly up to 28.7 µM
CP256 = test system: CP256
Procedure, shortened: (§1)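 Parasite proliferation within erythrocytes, 72 h exposure. Endpoint: SYBR Green I fluorescence after overnight lysis at room temperature. Controls: 0.29 uM artemisinin, DMSO.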

CP260 = test system: CP260
Procedure, shortened: as §1

CP262 = test system: CP262
Procedure, shortened: as §1

CP265 = test system: CP265
Procedure, shortened: as §1

CP266 = test system: CP266
Procedure, shortened: as §1

CP268 = test system: CP268
Procedure, shortened: as §1

CP269 = test system: CP269
Procedure, shortened: as §1

CP286 = test system: CP286
Procedure, shortened: as §1

CP291 = test system: CP291
Procedure, shortened: as §1

CP297 = test system: CP297
Procedure, shortened: as §1

Measured: Potency

c1ccc(-n2cnnn2)cc1
inactive: all assays above

CC1C(=O)CC2C3(C)CCC2(C(C)C(=O)O)C(=O)C13 (stereo not given)
inactive: all assays above

CC(C)c1nc(N(C)S(C)(=O)=O)nc(-c2ccc(F)cc2)c1/C=C/C(O)CC(O)CC(=O)O (stereo not given)
inactive: all assays above

CC(=O)Oc1cccc(C(=O)O)c1OC(C)=O
inactive: all assays above

COC(=O)C(CN)c1c[nH]c2ccc(OC)cc12 (stereo not given)
inactive: all assays above

NC(=S)NS(=O)(=O)c1ccc(N)cc1
inactive: all assays above

CC12CCC(C1)C(C)(C)C2=O (stereo not given)
inactive: all assays above

Cc1ncc(COP(=O)(O)O)c(CN)c1O
inactive: all assays above

O=C(OCc1ccccc1)c1ccc(O)cc1
inactive: all assays above

CCOC(=O)C1=C(COCCN)NC(C)=C(C(=O)OC)C1c1ccccc1Cl (stereo not given)
inactive: all assays above

Cc1cc(=O)c(C(=O)N[C@@H](C(=O)N[C@@H]2C(=O)N3C(C(=O)O)=C(CSc4nnnn4C)CS[C@H]23)c2ccc(O)cc2)c[nH]1
inactive: all assays above

COC(=O)c1ccccc1O
inactive: all assays above

O=C(/C=C/c1cccc(F)c1)NC1CC1
inactive: all assays above

CC1CCC(NC(=O)N(CCCl)N=O)CC1 (stereo not given)
inactive: all assays above

C=CCOc1ccc(CC(=O)O)cc1Cl
inactive: all assays above

CO
inactive: all assays above

O=C1c2ccccc2C(=O)C1c1ccc(F)cc1
inactive: all assays above

O=C(O)CCC/C=C\C[C@@H]1[C@@H](/C=C/[C@@H](O)COc2cccc(Cl)c2)[C@H](O)C[C@@H]1O
inactive: all assays above

Cc1cc2nc3c(=O)[nH]c(=O)nc-3n(C[C@H](O)[C@H](O)[C@H](O)COP(=O)(O)OP(=O)(O)OC[C@H]3O[C@@H](n4cnc5c(N)ncnc54)[C@H](O)[C@@H]3O)c2cc1C
inactive: all assays above

COC1=C(OC)C(=O)C(C/C=C(\C)CC/C=C(\C)CC/C=C(\C)CC/C=C(\C)CC/C=C(\C)CC/C=C(\C)CC/C=C(\C)CC/C=C(\C)CC/C=C(\C)CCC=C(C)C)=C(C)C1=O
inactive: all assays above

CC(/C=C/C=C(\C)C(=O)O[C@@H]1O[C@H](CO[C@@H]2O[C@H](CO)[C@@H](O)[C@H](O)[C@H]2O)[C@@H](O)[C@H](O)[C@H]1O)=C\C=C\C=C(C)\C=C\C=C(/C)C(=O)O[C@@H]1O[C@H](CO[C@@H]2O[C@H](CO)[C@@H](O)[C@H](O)[C@H]2O)[C@@H](O)[C@H](O)[C@H]1O
inactive: all assays above

CCCOC(=O)c1ccccc1O
inactive: all assays above

CC(C)CCC[C@@H](C)[C@H]1CC[C@H]2[C@@H]3CC[C@@H]4C[C@H](O)CC[C@]4(C)[C@H]3CC[C@]12C
inactive: all assays above

CCCc1nc(C(C)(C)O)c(C(=O)OCc2oc(=O)oc2C)n1Cc1ccc(-c2ccccc2-c2nn[nH]n2)cc1
inactive: all assays above

CS(=O)(=O)OCC(O)C(O)COS(C)(=O)=O (stereo not given)
inactive: all assays above

OCC1(CO)COC(C(Cl)(Cl)Cl)OC1
inactive: all assays above

CC/C=C\C/C=C\C/C=C\CCCCCCCC(=O)O
inactive: all assays above

CN1C(=O)C[C@@H](C(=O)N[C@@H](Cc2cnc[nH]2)C(=O)N2CCC[C@H]2C(N)=O)NC1=O
inactive: all assays above

CN(C)CCOc1ccc(/C(=C(/CCCl)c2ccccc2)c2ccccc2)cc1
inactive: all assays above

O=C(CCCCCCCCCCCCC1CCCC1)Nc1ccc(S(=O)(=O)c2ccc(NC(=O)CCCCCCCCCCCCC3CCCC3)cc2)cc1
inactive: all assays above

COC(=O)CCC[N+](C)(C)C
inactive: all assays above

NCC(O)CC(=O)O (stereo not given)
inactive: all assays above

CC(C)Cc1ccc([C@@H](C)C(=O)NS(C)(=O)=O)cc1
inactive: all assays above

CC1CC(OC(=O)C(O)c2ccccc2)CC(C)(C)C1 (stereo not given)
inactive: all assays above

O=C1c2ccccc2C(=O)C1c1ccc(Cl)cc1
inactive: all assays above

CC(=O)Nc1ccc(OC(C)=O)cc1
inactive: all assays above

O=C(NNCS(=O)(=O)O)c1ccncc1
inactive: all assays above

CCN(CC)C(=O)c1cccnc1
inactive: all assays above

CCCCCCCCCCCCCCCCCC(=O)OCC(C)O (stereo not given)
inactive: all assays above

O=S(=O)(O)CCCS(=O)(=O)O
inactive: all assays above

Cc1cc(C)c(NC(=O)C[C@H](CC(=O)O)c2cccc3ccccc23)c(C(=O)N2CCC3(CCCC3)CC2)c1
inactive: all assays above

O=C(O)c1ccc(NC(=O)[C@H](Cc2ccc(O)cc2)NC(=O)c2ccccc2)cc1
inactive: all assays above

O=P(O)(O)O
inactive: all assays above

O=C(O)COc1ccccc1/C=N/NC(=O)c1ccncc1
inactive: all assays above

CC1(O)CCC(C(C)(C)O)CC1 (stereo not given)
inactive: all assays above
